This note sets out measurements from PubChem BioAssay (NCI).

Structures are written as SMILES. The panel holds about 83,000 compounds, 20% with a hit somewhere; the sample as a whole holds those more often.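 How to read the values: 0–100, growth inhibition (40 = 60% inhibited); 0, no net growth; -100 to 0, cell death (-40 = 40% of starting cells died; -100 = all dead).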 Unmarked numbers belong to inactive results. The source made the active and inactive calls. Rule for the calls: active = growth percent below 10; inactive = the rest.

Some test systems named below: BT-549 breast; MDA-MB-435 melanoma; SW-620 colon; MCF7 breast; HCT-116 colon; HCC-2998 colon; KM12 colon.
Common to all, as to experiment: NCI-60 one-dose screen, 48 h (100 = growth as untreated, 0 = no growth, -100 = all killed)
Common to all, as to conditions: 10 µM unless noted

As for `CC/C=C(\C)C(CCC)(CN=O)C(=O)OCC` (stereo not drawn), the growth in the assay with BT-549 breast is 112%; in the assay with MDA-MB-435 melanoma, 117%; in the assay with SW-620 colon it was 109%; in the assay with MCF7 breast, 102%; in the assay on HCT-116 colon, 92.2%; with HCC-2998 colon it was 96.2%. In addition, in the assay with KM12 colon, the growth was 112%.

For the compound `C[N+](C)(C)c1ncnc2[n-]cnc12`, the growth is 104% with MDA-MB-435 melanoma, 96.1% in the assay on SW-620 colon, 105% with HCT-116 colon and 93.6% in the assay with KM12 colon.

Consider `CN(C)c1ccc(N=Nc2ccc3ccccc3c2)cc1`, for which the growth was 101% with BT-549 breast; 101% in the assay on MDA-MB-435 melanoma; 96.9% in the assay with SW-620 colon; 43.9% in the assay with MCF7 breast; 66% in the assay on HCT-116 colon; 99.8% with HCC-2998 colon. Further, the growth in the assay with KM12 colon is 92.8%.

As to `COC(=O)c1c(C)[nH]c(/C=C2\N=C(c3ccc[nH]3)C=C2OC)c1C`, the growth in the assay on BT-549 breast was 0.541% (active); with MDA-MB-435 melanoma it was -44.9% (active); in the assay on SW-620 colon, 1.56% (active); in the assay on MCF7 breast it was 1.82% (active); with HCT-116 colon, -75% (active); in the assay on HCC-2998 colon it was -40.9% (active). In addition, the growth with KM12 colon is -2.32% (active).

For the compound `CC1Cc2c(ncnc2-n2cnc3ccccc32)N(C)c2ccccc21` (stereo not drawn), the growth was -23.7% (active) in the assay on MDA-MB-435 melanoma; 17.7% in the assay on SW-620 colon; 18.2% with MCF7 breast; 21.3% in the assay on HCT-116 colon; 64.8% with HCC-2998 colon; 27.8% in the assay with KM12 colon.

As to `CC(C)CCNCC(C)(C)O`, the growth was 110% in the assay with BT-549 breast; 112% in the assay on MDA-MB-435 melanoma; 109% in the assay on SW-620 colon; 109% in the assay on MCF7 breast; 109% in the assay with HCT-116 colon; 109% with HCC-2998 colon. In the assay with KM12 colon, the growth was 116%.

On to `CCCCC1COc2cccc3c2N1C=C/C3=C\C(=O)n1ccc2ccccc21` (stereo not drawn), for which the growth was 89.9% in the assay on BT-549 breast; -16.4% (active) with MDA-MB-435 melanoma; 46.4% with SW-620 colon; 48.6% in the assay with MCF7 breast; 58.3% in the assay with HCT-116 colon; 101% in the assay on HCC-2998 colon. Besides, in the assay on KM12 colon, the growth was 68.2%.

On to `c1cc2ccc1CNCCN1CCNCc3ccc(cc3)Oc3ccc(cc3)CNCCN(CCNCc3ccc(cc3)O2)CCNCc2ccc(cc2)Oc2ccc(cc2)CNCC1`, for which the growth is 82.1% in the assay on BT-549 breast; -96.3% (active) in the assay with MDA-MB-435 melanoma; -75.5% (active) in the assay with SW-620 colon; -75.4% (active) with MCF7 breast; -89.7% (active) in the assay on HCT-116 colon; -87.8% (active) in the assay with HCC-2998 colon. Further, the growth in the assay with KM12 colon is -88.6% (active).

Turning to `O=C(OCc1ccc2c(Cl)cc(Cl)c(O)c2n1)N1CCN(C(=O)c2cc3cc(F)ccc3[nH]2)CC1`, the growth with MDA-MB-435 melanoma was -54.5% (active); with MCF7 breast, 14.5%; with HCT-116 colon, 5.58% (active); with HCC-2998 colon, 22.6%; with KM12 colon, -15.2% (active).

Consider `O=S(=O)(NCCCNc1nccc(-c2c(-c3cccc(F)c3)nc3occn23)n1)c1cccc2ccccc12`, for which the growth in the assay with BT-549 breast is 45%; in the assay on MDA-MB-435 melanoma, 15.7%; with SW-620 colon it was 24.2%; in the assay with HCT-116 colon it was 23.4%; in the assay with HCC-2998 colon it was 2.75% (active); in the assay on KM12 colon, 15.7%.

For the compound `O=C(CSc1nc2ccc([N+](=O)[O-])cc2[nH]1)Nc1ccc(F)c(Cl)c1`, the growth in the assay with BT-549 breast is -0.0932% (active); with MDA-MB-435 melanoma, 15.5%; with SW-620 colon, 26.4%; in the assay with MCF7 breast, 9.25% (active); with HCT-116 colon it was 7.89% (active); with HCC-2998 colon it was 32.9%. Also, the growth in the assay on KM12 colon is 19.9%.

On to `O=C(N/N=C\c1cc(Cl)ccc1O)N/N=C/c1cc(Cl)ccc1O`, for which the growth with MDA-MB-435 melanoma is 47.7%; in the assay with SW-620 colon, 42.3%; in the assay with MCF7 breast, 46.2%; in the assay with HCT-116 colon it was 16%; in the assay on HCC-2998 colon it was 46.1%; with KM12 colon, 44.4%.

With `Cc1cc(C)nc(SCC(=O)Nc2cccc(N=Cc3ccccc3O)c2)n1`, the growth in the assay with BT-549 breast was 92.9%; with MDA-MB-435 melanoma, 99.2%; with SW-620 colon, 99.1%; in the assay with MCF7 breast it was 94.3%; in the assay on HCT-116 colon, 97.3%; in the assay on HCC-2998 colon it was 121%. The growth with KM12 colon was 107%.

In the case of `CCc1ccc(NC(=O)N[C@@H](Cc2cc(F)cc(F)c2)C(=O)N[C@@H]2C(=O)N3C[C@H](O)C[C@H]3C(=O)N3CCOC[C@H]3C(=O)N[C@@H](C)C(=O)N3C[C@H](C)C[C@H]3C(=O)O[C@H]2C)cc1`, the growth with BT-549 breast was 11.3%; in the assay on MDA-MB-435 melanoma, 21.5%; in the assay on SW-620 colon it was 48.5%; in the assay on MCF7 breast it was 24.1%; in the assay on HCT-116 colon it was 13.7%; with HCC-2998 colon it was 32.1%. In the assay on KM12 colon, the growth was 42.7%.

Take `C=C(C)C1CCC2(C(=O)O)CCC3(C)C(CCC4C5(C)CCC(OC(=O)NCc6ccccc6)C(C)(C)C5CCC43C)C12` (stereo not drawn): the growth in the assay with BT-549 breast was 64.8%; with MDA-MB-435 melanoma it was 58.7%; in the assay on SW-620 colon, 34.9%; in the assay with MCF7 breast it was 35.9%; in the assay on HCT-116 colon it was 18%; in the assay on HCC-2998 colon it was 51.3%. In the assay on KM12 colon, the growth is 28.1%.

On to `N#C/C(=C(/O)CCCO)c1nc2ccccc2c(=O)[nH]1`, for which the growth was 109% in the assay on BT-549 breast; 168% with MDA-MB-435 melanoma; 86.6% in the assay on MCF7 breast; 98.9% in the assay with HCT-116 colon; 73.5% with HCC-2998 colon; 100% in the assay on KM12 colon.
